TLR4-MyD88 BLA = inhibitors of TLR4-MyD88 association in cells, primary screen, cell-based, HeLa CL3-4, BLA complementation, FRET ratio. Toll-like receptor 4 (Homo sapiens) + Myeloid differentiation primary response protein …. HeLa CL3-4 TLR4/MyD88 BLA complementation. inhibition, % at 8.4 µM. 200,000 tested, 0.18% active; in the data active = inhibition above about 25%;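 note: 0% = vehicle and 100% = reference inhibitor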
NOD2 RIPK2 PPI = NOD2-RIPK2 binding disruptors in cells, primary screen, fluorescence, CHO cells, BLA complementation; CCF4 ratio; 360,000 tested, 0.38% active; inhibition, % at 4.98 µM; in the data active = inhibition above about 21%;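 note: 0% = vehicle only and 100% = reference blocker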
TLR9-MyD88 block = inhibitors of TLR9-MyD88 association in cells, primary screen, cell-based, CHO, BLA complementation, fluorescence | AID 504734, 2011 | 340,000 tested, 0.21% active | inhibition, % at 4.98 µM | Toll-like receptor 9 (Homo sapiens) + Myeloid differentiation primary response protein … | CCF4 FRET ratio;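 active = inhibition above the mean over all tested compounds plus 3 SD, cut at about 21% in these data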;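 note: 0% = DMSO only wells and 100% = clavulanate BLA inhibitor control wells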
Neddyl block = inhibitors of cullin neddylation, primary screen, biochemical, TR-FRET, uHTS, NAE and Ubc12; inhibition, % at 25 µM; 360,000 tested, 0.58% active; in the data active = inhibition above about 36%
NPR1 activator = GC-A stimulated cGMP production enhancers – HEK293 GC-A cells, cGMP TR-FRET, EC30 ANP, primary screen | 370,000 tested, 0.14% active | 0% at EC30 ANP, 100% saturating ANP | Atrial natriuretic peptide receptor 1 (Homo sapiens), P16066 | activation, % at 10 µM; in the data active = activation above about 40%
Target sequence (P16066 whole entry, looked up): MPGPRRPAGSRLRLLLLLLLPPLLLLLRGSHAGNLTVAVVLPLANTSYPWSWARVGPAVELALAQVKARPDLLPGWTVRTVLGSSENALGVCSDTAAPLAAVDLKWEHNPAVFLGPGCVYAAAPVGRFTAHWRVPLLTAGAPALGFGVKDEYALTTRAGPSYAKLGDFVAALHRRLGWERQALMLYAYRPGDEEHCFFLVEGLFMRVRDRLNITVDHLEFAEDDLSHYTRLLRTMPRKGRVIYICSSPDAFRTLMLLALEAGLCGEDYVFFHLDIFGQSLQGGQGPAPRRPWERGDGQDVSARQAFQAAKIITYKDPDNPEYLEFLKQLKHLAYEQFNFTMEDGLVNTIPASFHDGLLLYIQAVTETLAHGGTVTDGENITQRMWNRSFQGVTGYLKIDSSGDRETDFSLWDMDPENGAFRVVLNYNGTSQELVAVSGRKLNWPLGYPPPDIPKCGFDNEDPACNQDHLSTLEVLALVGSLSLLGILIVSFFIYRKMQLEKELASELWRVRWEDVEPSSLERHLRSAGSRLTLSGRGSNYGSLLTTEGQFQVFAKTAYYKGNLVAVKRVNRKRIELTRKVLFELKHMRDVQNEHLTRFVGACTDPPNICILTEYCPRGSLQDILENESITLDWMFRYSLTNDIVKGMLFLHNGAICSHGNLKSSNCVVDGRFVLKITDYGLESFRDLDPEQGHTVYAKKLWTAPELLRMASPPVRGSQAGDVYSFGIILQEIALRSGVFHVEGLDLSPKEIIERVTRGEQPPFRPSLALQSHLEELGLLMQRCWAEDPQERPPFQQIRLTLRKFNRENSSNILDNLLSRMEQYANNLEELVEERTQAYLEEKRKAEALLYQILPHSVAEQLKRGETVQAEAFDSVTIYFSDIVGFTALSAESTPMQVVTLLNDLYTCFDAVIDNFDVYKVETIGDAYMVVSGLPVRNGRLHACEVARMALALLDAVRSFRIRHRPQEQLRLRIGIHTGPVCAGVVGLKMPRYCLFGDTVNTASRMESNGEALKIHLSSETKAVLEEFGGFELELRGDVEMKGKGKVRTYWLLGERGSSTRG
NPR2 activator = human GC-B receptor activators, primary screen, HEK293 GC-B cells, cGMP TR-FRET, EC30 CNP; Atrial natriuretic peptide receptor 2 (Homo sapiens), P20594; activation, % at 10 µM; 370,000 tested, 0.11% active; 0% at EC30 CNP, 100% saturating CNP;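 active = activation at 10 µM reaching about 35% in either raw or pattern-adjusted values, limit read from the data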
TLR9-MyD88 cf = TLR9-MyD88 association inhibitors, retest, confirmation, cell-based, CHO, BLA complementation, fluorescence, triplicate. AID 540250, 2011. shares compounds with TLR9-MyD88 block. CCF4 FRET ratio. inhibition, % at 4.98 µM. 680 tested, 51% active;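 active = mean inhibition across three repeats above about 21% taken from the earlier screen, limit read from the data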;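 note: blue over green emission ratio reports constitutive TLR9 MyD88 association via BLA complementation; 0% = DMSO vehicle wells and 100% = clavulanate BLA inhibitor wells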
BLA nonselective = beta-lactamase reporter inhibitors in CHO cells, artefact control for TLR9-MyD88 binding inhibitor project, cell-based, fluorescence. shares compounds with TLR9-MyD88 block. CHO-BLA cells, CCF4 FRET ratio, BLA reporter. inhibition, % at 4.98 µM. 680 tested, 7% active;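 active = mean inhibition above a 50% cutoff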;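 note: counterscreen of TLR9-MyD88 hits on CMV-driven BLA in CHO-K1 cells; 0% = DMSO alone and 100% = clavulanate blocking BLA; higher means less blue over green ratio so more BLA blockade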
TLR9 CHO tox = CHO cell viability loss – luminescence, single concentration, cytotoxicity control for TLR9-MyD88 binding inhibitor project; shares compounds with TLR9-MyD88 block; TLR9-MyD88 CHO cells cytotoxicity; inhibition, % at 4.98 µM; 680 tested, 39% active; AID 588336, 2011; in the data active = inhibition above about 11%
* marks the source's active call; other numbers are inactive results; i = inactive; · = no result shown. A selection: hits, their analogues and other compounds. The true share with any hit is near 1.2%.

SMILES | TLR4-MyD88 BLA | NOD2 RIPK2 PPI | TLR9-MyD88 block | Neddyl block | NPR1 activator | NPR2 activator | TLR9-MyD88 cf | BLA nonselective | TLR9 CHO tox
COC(=O)CSc1nnc(-c2n[nH]c3c2CCC3)n1N | · | · | · | · | 6.3 | -3.2 | · | · | ·
CN(C)S(=O)(=O)c1cccc(NC(=O)c2cc([N+](=O)[O-])ccc2N2CCCCC2)c1 | · | 7.9 | 21.6* | -16.2 | -0.7 | 1.9 | 1.4 | 2.1 | 4.4
Cc1ccc(S(=O)(=O)NCC(=O)OC(C)C(=O)NC(=O)NC2CCCCC2)cc1C (configuration not stated) | · | -0.1 | 5.1 | 6.2 | -1.2 | -0.2 | · | · | ·
CN1Cc2nnn(Cc3ccccc3)c2-c2ccccc2S1(=O)=O | · | · | · | · | 3.0 | 2.5 | · | · | ·
CCOC(=O)[C@]12CCCC=C1N(Cc1cccc3ccccc13)C(=O)[C@H](CC(=O)N1CCOCC1)C2 | · | -3.1 | · | 12.8 | -10.5 | 5.5 | · | · | ·
O=C1CCCCCC1C1(O)C(=O)Nc2ccccc21 (configuration not stated) | 13.1 | -3.4 | 31.8* | -3.1 | -2.1 | 6.2 | 1.3 | -0.1 | 0.7
COc1ccc(S(=O)(=O)N2CCC(NC(=O)C3CCCCC3)CC2)cc1 | · | 4.4 | 20.8* | 14.2 | -0.4 | 0.5 | -35.0 | 0.9 | -3.0
S=c1[nH]nc(-c2cccnc2)n1Cc1ccccc1 | -4.0 | 2.4 | 23.9* | 7.9 | -0.2 | -2.1 | -3.1 | -3.7 | -2.7
O=C1CCC[C@H]2C[C@H](NCc3ccccc3Cl)CC[C@]23CCCN13 | · | · | · | · | -2.7 | 1.2 | · | · | ·
O=C(CN1C(=O)/C(=C/c2ccccc2)SC1=S)NC1CCS(=O)(=O)C1 (configuration not stated) | · | -18.2 | 20.8* | -30.7 | -7.0 | 0.8 | 2.5 | 1.6 | 1.8
O=[N+]([O-])c1cnc(Sc2ccncn2)s1 | · | 80.1* | 31.1* | 2.3 | 15.2 | 9.0 | 46.4* | 0.5 | 98.9*
CCn1nc(-c2ccccc2)c2nc3ccccc3nc21 | 24.9 | 9.7 | 25.2* | · | -0.3 | -1.4 | 35.4* | 34.4 | 4.0
C[C@H](NC(=O)N1CCn2c1nc1ccccc12)C(=O)NC1CC1 | · | 3.6 | 5.0 | 0.8 | 4.4 | -1.6 | · | · | ·
CCCCCN1CCCCC(NC(=O)c2cccc(C(F)(F)F)c2)C1=O (configuration not stated) | · | · | · | · | 1.0 | -3.7 | · | · | ·
CCc1nnc(NC(=O)c2cccc(S(=O)(=O)N(C)c3ccccc3)c2)s1 | 11.3 | -13.3 | 2.4 | 7.6 | -1.5 | 3.2 | · | · | ·
OCCN1CCCC12CCC(c1ccccc1)CC2 (configuration not stated) | · | · | · | · | 4.7 | -2.7 | · | · | ·
CCCn1c(/C=C/c2cc[n+](C)cc2)nc2ccccc21 | · | 16.3 | 29.5* | 30.2 | 24.9 | 2.4 | 17.2 | 22.1 | -0.8
COc1cc(O)c(C(CC(=O)N2CCC(C)CC2)c2ccc3c(c2)OCO3)c(OC)c1 (configuration not stated) | · | · | · | · | -23.2 | -22.4 | · | · | ·
O=C(Nc1c2c(nn1-c1ccccc1)CS(=O)(=O)C2)c1ccccc1Br | · | 8.6 | 22.9* | -11.6 | -2.9 | -2.5 | 8.4 | 9.8 | -1.1
c1ccc(-c2cnn3c(-c4ccccc4)c(-c4ccccc4)nc3n2)cc1 | 13.1 | 9.3 | 23.1* | i | -8.2 | -2.2 | 59.5* | 58.2* | -2.5
Cc1cccc(S(=O)(=O)Nc2nc3ccccc3nc2NCC2CCCO2)c1 (configuration not stated) | · | 4.0 | -4.8 | 28.4 | 2.0 | 4.7 | · | · | ·
C#CCOCCOCCOCCNc1nc(N2CCN(C(=O)CCCCCCCCCCNC(=O)[C@H](CCCCN)n3cc(C[C@@H](C)CC)nn3)CC2)nc(N2CCN(C(=O)CCCCCCCCCCNC(=O)[C@H](CCCCN)n3cc(C[C@@H](C)CC)nn3)CC2)n1 | · | 35.4* | 52.2* | 12.8 | · | · | 28.6* | 16.8 | 43.3*
CC1C/C(=C/c2ccncc2)C(=O)/C(=C/c2ccncc2)C1 (configuration not stated) | 5.9 | 5.6 | -1.6 | 6.7 | -9.4 | -12.3 | · | · | ·
CCN1CCN(Cc2c(O)ccc3c2O/C(=C\c2ccc(C)cc2)C3=O)CC1 | 10.0 | 16.4 | 21.4* | 28.9 | 3.8 | -4.3 | 9.7 | 13.7 | 1.1
O=C(COC(=O)c1ccc2c(c1[N+](=O)[O-])C(=O)c1ccccc1C2=O)NC1CC1 | 6.7 | 18.8 | 24.6* | -30.5 | 17.1 | 0.9 | 12.0 | -4.3 | 18.9*
SMILES | TLR4-MyD88 BLA | NOD2 RIPK2 PPI | TLR9-MyD88 block | Neddyl block | NPR1 activator | NPR2 activator | TLR9-MyD88 cf | BLA nonselective | TLR9 CHO tox
CCOC(=O)CNC(=O)CSc1nc(-c2ccc(OC)cc2)ns1 | 2.1 | -1.0 | 22.4* | -16.8 | 4.4 | 1.8 | 1.4 | -2.5 | 5.2
O=[N+]([O-])c1ccc(C=CC=Cc2ccccc2)cc1 | · | 5.8 | 24.5* | 16.7 | 6.7 | -3.5 | 16.6 | 20.4 | -3.2
COC1=CC(=O)CC(C)C12Oc1cc(OC)cc(OC)c1C2=O (configuration not stated) | · | 3.7 | 10.0 | 22.9 | 3.2 | -1.4 | · | · | ·
Cc1[nH]c2ccccc2c1CCN(Cc1cccs1)C(=O)Nc1cccc2c1OCO2 | · | · | · | · | -0.8 | -7.2 | · | · | ·
COc1ccc(C(=O)/C=C/c2ccc(O)cc2)c(O)c1CC=C(C)C | -6.0 | 3.4 | 5.2 | -10.3 | -6.3 | -9.8 | · | · | ·
O=C(O)c1cc(N2CCOCC2)nc2ccccc12 | · | -2.5 | -8.9 | · | 0.0 | 3.2 | · | · | ·
COc1ccc(OCCSc2ncccn2)cc1 | 1.5 | -1.5 | 1.2 | -4.4 | 13.2 | 3.9 | · | · | ·
COc1ccc(C(=O)/C=C/c2ccc(O)cc2)c2c1CC(O)C(C)(C)O2 (configuration not stated) | · | 3.5 | 22.8* | 3.2 | -0.5 | -2.7 | 5.8 | 4.5 | 4.9
Cc1ccc(C2CCC3(CCC(=O)N3CCO)CC2)cc1 (configuration not stated) | · | · | · | · | 2.4 | 8.7 | · | · | ·
O=C(CSc1nncs1)Nc1nccs1 | · | 0.3 | 26.4* | 3.0 | 2.5 | 0.6 | -0.3 | -1.8 | -0.7

Assay outcomes from PubChem.
